“And” between values parts separate entries of the source, which are not always exact repeats. Identical values can stand only once. Results filed as inconclusive are left out. The source made the active and inactive calls. The calls were made as follows, unless noted: active = hit-call score of the fitted dose curve at least 0.9, where 1 is the maximum; inactive = score below 0.9.
Tests used:
[1] = CCTE_Shafer_MEA_acute_synchrony_index: CCTE's Neural Acute Assay for Synchrony, Shafer Lab (AID 2284027);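 also: fitted for loss of signal so actives lower synchrony relative to DMSO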
In short: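 Readout is percent change in the unitless network synchrony index (0 low, 1 high) between a 40-min baseline and a 40-min recording in compound. Cultures were primary rat cortical neurons on MEAs, treated at 0.03-40 uM on DIV 13 or 15.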

[2] = CCTE_Shafer_MEA_dev_firing_rate_mean: CCTE's Neural Network Formation Assay for Mean Firing Rate, Shafer Lab (AID 2284031);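 as to AC50: curve fitted for loss of firing so AC50 reflects decreased mean firing rate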
In short: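 Rat primary cortical neurons were seeded on multielectrode arrays and treated from plating through day 12, with redosing at each feed. Spontaneous spiking was recorded four times; mean firing rate AUC was fitted downward against DMSO.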

[3] = CCTE_Shafer_MEA_dev_per_burst_spike_percent: CCTE's Neural Network Formation Assay for Percent of Spikes in a Burst, Shafer Lab (AID 2284032);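 as to AC50: fitted as a decrease in burst spike percentage below DMSO baseline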
In short: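 Rat primary cortical neurons on 16-electrode MEA wells, dosed from plating day 0 for 12 days with renewal on DIV 5 and 9; spikes-in-bursts percentage averaged over bursting electrodes, collapsed as AUC across days 5, 7, 9, 12; loss direction versus DMSO.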

[4] = CCTE_Shafer_MEA_dev_burst_rate: CCTE's Neural Network Formation Assay for Burst Rate, Shafer Lab (AID 2284042);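 as to AC50: potency for loss of burst rate below DMSO control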
In short: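 Developmental network assay measuring how 12-day exposure of rat cortical neuron cultures alters bursting on extracellular MEA recordings. Values are AUC of well-mean burst rate across four recording days, relative to DMSO vehicle.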

[5] = CCTE_Shafer_MEA_dev_bursting_electrodes_number: CCTE's Neural Network Formation Assay for Number of Bursting Electrodes, Shafer Lab (AID 2284043; active = hit-call score of the fitted dose curve at least 0.9, where 1 is the maximum;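 as to AC50: potency is for loss of bursting electrodes relative to DMSO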)
In short: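 Primary rat cortical neurons plated on 16-electrode MEA wells, exposed from day 0 with compound renewed at DIV 5 and 9. Electrodes bursting ≥1 burst per 2 min counted on days 5, 7, 9 and 12; trapezoidal AUC across days, fitted for loss versus DMSO.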

[6] = CCTE_Shafer_MEA_dev_per_burst_interspike_interval: CCTE's Neural Network Formation Assay for Burst Interspike Interval, Shafer Lab (AID 2284044);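 as to AC50: potency for a decrease of within-burst interspike interval below DMSO level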
In short: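 Readout is the average time between spikes inside single-electrode bursts, taken as a well mean across bursting electrodes. Cortical neurons from rat developed networks on MEA plates under continuous 12-day exposure; recordings on days 5, 7, 9 and 12 were integrated by trapezoidal AUC.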

[7] = CCTE_Shafer_MEA_dev_burst_duration_mean: CCTE's Neural Network Formation Assay for Mean Burst Duration, Shafer Lab (AID 2284045);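 as to AC50: curve fitted for loss meaning shorter burst duration than DMSO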
In short: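 Primary rat cortical neurons on 48-well 16-electrode MEA plates, exposed from day 0 with renewal at DIV 5 and 9; spontaneous activity recorded on days 5, 7, 9, 12. Well-mean burst duration across bursting electrodes, collapsed as trapezoidal AUC; DMSO baseline.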

[8] = CCTE_Shafer_MEA_dev_interburst_interval_mean: CCTE's Neural Network Formation Assay for Mean Interburst Interval, Shafer Lab (AID 2284046);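 also: well-mean interburst interval of bursting electrodes as AUC over four recording days; curve fitted for decrease in interburst interval relative to DMSO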
In short: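 Network formation assay in primary rat cortical cultures, exposed from DIV 0 to 12. Mean interburst interval per well, integrated as AUC over four recordings.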

[9] = CCTE_Shafer_MEA_dev_network_spike_number: CCTE's Neural Network Formation Assay for Number of Network Spikes, Shafer Lab (AID 2284048);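 as to AC50: fit as a loss of signal meaning fewer network spikes than DMSO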
In short: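 Primary rat cortical neurons on PEI/laminin 48-well MEA plates, dosed from plating day 0 for 12 days, renewed at DIV 5 and 9. Network spike counts recorded DIV 5, 7, 9, 12, collapsed as trapezoidal AUC; DMSO baseline.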

[10] = CCTE_Shafer_MEA_dev_network_spike_peak: CCTE's Neural Network Formation Assay for Mean Number of Electrodes in Network Spike, Shafer Lab (AID 2284049);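 as to AC50: fitted for loss of signal meaning fewer electrodes in network spikes than DMSO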
In short: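 Network-spike peak electrode count from recordings on days 5, 7, 9 and 12 was combined as trapezoidal area under the curve. Rat cortical cultures were treated continuously from plating, with compound renewed at each feed (DIV 5, 9); fits versus DMSO.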

[11] = CCTE_Shafer_MEA_dev_spike_duration_mean: CCTE's Neural Network Formation Assay for Mean Spike Duration, Shafer Lab (AID 2284051);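 also: mean network spike duration pooled as area under curve over DIV 5 to 12 recordings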;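 as to AC50: potency for a decrease in mean network spike duration versus DMSO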
In short: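 With DMSO as baseline, loss of mean network spike duration was scored from extracellular recordings of rat cortical neurons on MEA plates. Exposure spanned plating to DIV 12; the four recording days were collapsed into one AUC value.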

[12] = CCTE_Shafer_MEA_dev_network_spike_duration_std: CCTE's Neural Network Formation Assay for Standard Deviation of Network Spike Duration, Shafer Lab (AID 2284052);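 also: area under curve of spike duration SD across recording days 5 to 12; hits are decreases in network spike duration SD versus DMSO vehicle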
In short: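 Developing networks of rat cortical neurons were exposed over twelve days in vitro on 48-well MEA plates. Trapezoidal AUC of recordings (DIV 5–12) was analysed for signal loss relative to DMSO vehicle.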

[13] = CCTE_Shafer_MEA_dev_per_network_spike_spike_number_mean: CCTE's Neural Network Formation Assay for Mean Number of Spikes in a Network Spike, Shafer Lab (AID 2284053);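 as to AC50: fitted as decrease in spikes per network spike relative to DMSO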
In short: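 First, rat cortical cells (1.5 x 10^5/well) were seeded onto MEA wells; second, dosing began at plating and was refreshed on DIV 5 and 9; finally, network-spike spike counts across DIV 5–12 were summarized as AUC.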

[14] = biological target: Estrogen receptor (Homo sapiens) (UniProt P03372); test: CCTE_Deisenroth_AIME_384WELL_LUC_Active: CCTE's 384-well Estrogen Receptor Transactivation Assay with AIME metabolic competence (ERTA luciferase; metabolism positive), Deisenroth Lab (AID 2284030; active = hit-call score of the fitted dose curve at least 0.9, where 1 is the maximum)
In short: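 Readout: bioluminescent luciferase induction in VM7Luc4E2 cells 24 hour after receiving medium from a 2 h rat hepatic S9 (induced, alginate microsphere) metabolism step. Concentrations 0.002 - 200 uM; activity scaled to 17beta-estradiol positive control.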

[15] = CCTE_Deisenroth_AIME_384WELL_CTox_Active: Cytotoxicity Assessment (CTOX) in CCTE's 384-well Estrogen Receptor Transactivation Assay with AIME metabolic competence (metabolism positive), Deisenroth Lab (AID 2284037; active = hit-call score of the fitted dose curve at least 0.9, where 1 is the maximum;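 also: activity means signal loss indicating cell death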)
In short: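 Chemicals pre-incubated 2 hours with alginate-immobilised phenobarbital/beta-naphthoflavone-induced male Sprague Dawley rat liver S9, then conditioned medium applied 24 hour to VM7Luc4E2 cells. Viability by fluorogenic protease substrate; 10-point series 0.002 - 200 uM.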

[16] = biological target: Estrogen receptor (Homo sapiens) (UniProt P03372); test: CCTE_Deisenroth_AIME_384WELL_LUC_Inactive: CCTE's 384-well Estrogen Receptor Transactivation Assay without AIME metabolic competence (ERTA luciferase; metabolism negative), Deisenroth Lab (AID 2284038; active = hit-call score of the fitted dose curve at least 0.9, where 1 is the maximum;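 also: VM7Luc4E2 breast cells given medium preincubated 2 h with S9-free microspheres; hits raise estrogen receptor luciferase signal so potencies reflect agonists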)
In short: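 Metabolism-negative mode: chemicals (10-point, 0.002–200 uM) held 2 h with alginate-water microspheres, then conditioned medium applied to VM7Luc4E2 cells for 24 h. Luciferase induction referenced to 17beta-estradiol.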

[17] = CCTE_Deisenroth_AIME_384WELL_CTox_Inactive: Cytotoxicity Assessment (CTOX) in CCTE's 384-well Estrogen Receptor Transactivation Assay without AIME metabolic competence (metabolism negative), Deisenroth Lab (AID 2284039; active = hit-call score of the fitted dose curve at least 0.9, where 1 is the maximum;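 also: cell viability via live-cell protease substrate cleaved to fluorescent probe; cells exposed 24 h to medium preincubated 2 h with alginate-water beads without S9; loss of fluorescence signal means loss of viability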)
In short: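 Fluorescence from a live-cell protease substrate, read after 24 h in VM7Luc4E2 cells, indicated viability. Test medium came from a 2 h AIME step without hepatic S9 (alginate-water microspheres); concentrations spanned 0.002 - 200 uM, single technical replicate per run.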

DIO2 (gene 1734) = test: CCTE_GLTED_hDIO2: CCTE's human Deiodinase 2 (DIO2) Inhibition Assay, Great Lakes Toxicology and Ecology Division (GLTED) Lab (AID 2284050; active = hit-call score of the fitted dose curve at least 0.9, where 1 is the maximum)
In short: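 hDIO2 enzyme + test chem, 3 h → free iodide from substrate; step 2: Sandell-Kolthoff (Ce IV reduction by As, iodide-catalysed), spectrophotometric read. Triplicate plates; DMSO = baseline.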

[18] = CCTE_Deisenroth_AIME_96WELL_CTox_Active: Cytotoxicity Assessment (CTOX) in CCTE's 96-well Estrogen Receptor Transactivation Assay with AIME metabolic competence (metabolism positive), Deisenroth Lab (AID 2284028; active = hit-call score of the fitted dose curve at least 0.9, where 1 is the maximum)
In short: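 Chemicals (0.002–200 uM) were first incubated 2 h with alginate-immobilized phenobarbital/beta-naphthoflavone-induced male rat liver S9; conditioned medium then went onto VM7Luc4E2 cells for 24 h, with viability read by protease-substrate fluorescence, fitted bidirectionally.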

[19] = CCTE_Deisenroth_AIME_96WELL_CTox_Inactive: Cytotoxicity Assessment (CTOX) in CCTE's 96-well Estrogen Receptor Transactivation Assay without AIME metabolic competence (metabolism negative), Deisenroth Lab (AID 2284029; active = hit-call score of the fitted dose curve at least 0.9, where 1 is the maximum)
In short: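 Chemicals (0.002 - 200 uM, 10 points) incubated 2 h with alginate-water microspheres (no S9), then medium moved onto VM7Luc4E2 cells for 24 h. Viability by protease-substrate cleavage to fluorescent probe; bidirectional fitting.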

Measured: AC50

Estrogen receptor (Homo sapiens), sequence (P03372 whole entry, looked up): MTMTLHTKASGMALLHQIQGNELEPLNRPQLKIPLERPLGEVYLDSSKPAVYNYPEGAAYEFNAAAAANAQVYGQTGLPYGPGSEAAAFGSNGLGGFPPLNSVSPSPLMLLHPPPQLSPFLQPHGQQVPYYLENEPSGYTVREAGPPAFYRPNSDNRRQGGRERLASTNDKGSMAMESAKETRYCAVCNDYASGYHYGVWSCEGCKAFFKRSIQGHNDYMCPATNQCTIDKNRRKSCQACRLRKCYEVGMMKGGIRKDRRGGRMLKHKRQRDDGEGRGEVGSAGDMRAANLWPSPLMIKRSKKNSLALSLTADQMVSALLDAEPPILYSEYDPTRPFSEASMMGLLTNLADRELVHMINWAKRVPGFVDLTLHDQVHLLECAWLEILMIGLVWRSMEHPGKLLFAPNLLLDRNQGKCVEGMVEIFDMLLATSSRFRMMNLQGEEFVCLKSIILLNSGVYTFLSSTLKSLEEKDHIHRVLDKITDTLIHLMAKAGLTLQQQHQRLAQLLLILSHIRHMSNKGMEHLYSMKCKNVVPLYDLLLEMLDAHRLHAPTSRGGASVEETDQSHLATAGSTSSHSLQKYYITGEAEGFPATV

COC(=O)Cc1ccccc1
inactive: [1]

ClC1(Cl)C2(Cl)C3(Cl)C4(Cl)C(Cl)(Cl)C5(Cl)C3(Cl)C1(Cl)C5(Cl)C24Cl (centres undefined)
active: [3] 3.9 µM | [4] 2.64 µM | [5] 1.62 µM | [6] 1.58 µM | [8] 3.37 µM | [9] 888 nM | [10] 2.32 µM | [11] 2.35 µM | [12] 1.03 µM | [13] 2.68 µM
inactive: [1] | [2] | [7]

ClC(Cl)=C(Cl)C(Cl)=C(Cl)Cl
inactive: [14] | [15] | [16] | [17]

CNC
inactive: [14] | [15] | [16] | [17]

CC(=O)OC(c1ccccc1)C(Cl)(Cl)Cl (centres undefined)
active: [1] 26.7 µM

O=C(O)C(F)(F)C(F)(F)C(F)(F)C(F)(F)C(F)(F)C(F)(F)C(F)(F)C(F)(F)C(F)(F)C(F)(F)F
active: DIO2 (gene 1734) 50 µM and 53.2 µM
not listed: [14] | [15] | [16] | [17] | [18] | [19]
inactive: all other assays above

Cc1ccc(N)cc1Cl
inactive: [14] | [15] | [16]

OCC(O)CCl (centres undefined)
inactive: [15]
active: [14] 555 nM | [16] 124 nM

CC(C)(C)c1cc(O)ccc1O
inactive: [2] | [4] | [6] | [7] | [8] | [9] | [12]
active: [1] 29.9 µM | [14] 0.221 nM | [3] 10 µM | [15] 137 µM | [16] 0.233 nM | [17] 100 µM | [5] 6.04 µM | [10] 10 µM | [11] 9.62 µM | [13] 5.63 µM

O=C(O)C(Cl)(Cl)Cl
inactive: [1]

CC(C)(OO)c1ccccc1
inactive: [1]

CC(C)(c1ccccc1)c1ccc(O)c(C(C)(C)c2ccccc2)c1
active: [1] 6.29 µM | [15] 93.9 µM | [17] 64.6 µM | DIO2 (gene 1734) 91.9 µM

O=C(NCO)NCO
inactive: [14] | [15] | [16]

O=C(Nc1ccc2[nH]ccc2c1)c1cc2cc(F)ccc2n1Cc1cccc(F)c1
inactive: [1]

CCC(=O)C(CC(C)N(C)C)(c1ccccc1)c1ccccc1 (centres undefined)
inactive: [1] | [7] | [9] | [12]
active: [2] 3.42 µM | [3] 7.25 µM | [4] 4.16 µM | [5] 4.45 µM | [6] 6.65 µM | [8] 4.24 µM | [10] 4.26 µM | [11] 3.49 µM | [13] 3.36 µM

CCC(C)(C)c1ccc(O)c(C(C)(C)CC)c1
active: [1] 20 µM | [15] 102 µM | [17] 75 µM | DIO2 (gene 1734) 79 µM

CCCCCCCCc1ccc(O)cc1
active: [1] 20 µM | DIO2 (gene 1734) 151 µM

CCOP(=S)(OCC)SCSP(=S)(OCC)OCC
active: [1] 24.4 µM | [14] 13400 nM | [16] 10300 nM
inactive: [15] | [17]

C[C@]12CCC(=O)C[C@@H]1CC[C@@H]1[C@@H]2CC[C@]2(C)[C@@H](O)CC[C@@H]12
active: [1] 30.7 µM

O=C(OC1CCCCC1)c1ccccc1C(=O)OC1CCCCC1
inactive: [18] | [19]

CC(=O)C=C(C)C
inactive: [14] | [15] | [16] | [17]

O=C(O)C(F)(F)C(F)(F)C(F)(F)C(F)(F)C(F)(F)C(F)(F)F
not listed: [1] | [5] | [14] | [15] | [16] | DIO2 (gene 1734) | [18] | [19]
inactive: all other assays above

CC(C)(c1ccc(OCC2CO2)cc1)c1ccc(OCC2CO2)cc1 (centres undefined)
active: DIO2 (gene 1734) 3.76 µM

O=S(=O)(c1ccc(Cl)cc1)c1ccc(Cl)cc1
inactive: [14] | [16] | [17]

CC12CC1(C)C(=O)N(c1cc(Cl)cc(Cl)c1)C2=O (centres undefined)
inactive: DIO2 (gene 1734)

NNC(=S)NN
inactive: [14] | [15] | [16] | [17]

c1cc[c]([Hg][c]2ccccc2)cc1
inactive: [16] | [17]

Cn1sc(Cl)cc1=O
active: [2] 8.69 µM | [3] 4.02 µM | [4] 5.73 µM | [5] 5.1 µM | [6] 7.73 µM | [7] 7.64 µM | [8] 7.54 µM | [9] 4450 nM | [10] 3.57 µM | [11] 7.62 µM | [12] 1.84 µM | [13] 3.51 µM

NC(=O)O
inactive: [14] | [15] | [16] | [17]

CCCCCCCCSC(=O)Oc1cc(Cl)nnc1-c1ccccc1
inactive: [14] | [15] | [16] | [17]
